# Reference: PubChem BioAssay (NCATS)
# Several values for one entry are separate records, joined by “and”; a condition that tells them apart may be missing. Equal entries are not always repeated. Inconclusive results are not listed. Activity calls are given as the source filed them. The call rests on the fitted dose curve; in most records, active means well fitted activation curve with a large enough effect; inconclusive means small, poorly fitted or top-dose-only effect; inactive means no such curve, though single readings can be large or run the other way. Starred links: 1 amine or outer side, 2 acyl side, 3 side chain; linkers in the order of their positions; H or OH if unused. Positions of bridges follow the written chain, without caps; N, C: chain ends. Non-standard residues stand in square brackets, D forms with d. Residues, ends and D or L forms follow the SMILES beside them. ξ: configuration not given here. *: point of attachment. X11 = NC1=NCCC(C(N[*:1])C(=O)[*:2])N1; ΔAla(3-NHCONH2) = NC(=O)NC=C(N)C(=O)O; ξβ3hOrn = NCCCC(N)CC(=O)*; Dap = NC[CH](N)C(=O)O
# Target: Cellular tumor antigen p53 (Homo sapiens) (UniProt P04637)
# Test: Primary qHTS for small molecule compounds that upregulate eGFP-tagged delta133p53alpha (in N-terminal) cells. (AID 2060322);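 further: series mostly up to about 56 µM; 0% = DMSO vehicle and 100% = reference activator; nearly all actives have a fitted effect of over 75% in size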
# Conditions: NCI-H358 eGFP-delta133p53alpha fluorescence, 24 h; activation: stronger effect = higher value
# Summary of the method: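 NCI-H358 cells pre-induced 24 h with 10 ng/ml doxycycline for eGFP-delta133p53alpha, plated dox-free and exposed 24 h at 37C to titrated compounds. Fixed, Hoechst-stained; gated GFP peak intensity by laser scanning cytometry, normalized to DMSO (0%) and 57.5 uM 5-azacytidine (100%).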
# Cellular tumor antigen p53 (Homo sapiens), sequence (P04637 whole entry, looked up): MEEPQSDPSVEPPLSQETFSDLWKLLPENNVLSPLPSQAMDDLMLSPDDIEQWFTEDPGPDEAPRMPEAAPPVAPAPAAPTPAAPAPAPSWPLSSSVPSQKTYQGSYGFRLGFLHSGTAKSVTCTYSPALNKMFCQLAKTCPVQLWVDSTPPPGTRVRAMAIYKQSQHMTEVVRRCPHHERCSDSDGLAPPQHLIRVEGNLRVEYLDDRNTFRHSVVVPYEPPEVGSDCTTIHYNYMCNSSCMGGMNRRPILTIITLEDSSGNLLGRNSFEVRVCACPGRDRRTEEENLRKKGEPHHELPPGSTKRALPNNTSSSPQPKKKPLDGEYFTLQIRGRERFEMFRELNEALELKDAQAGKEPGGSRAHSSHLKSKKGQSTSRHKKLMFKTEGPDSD
row,Compound,activation
1,CCC(C(=O)O)c1ccc(N2Cc3ccccc3C2=O)cc1 (stereo not given),18.6% (inactive)
2,CN1[C@@H]2CC(OC(=O)[C@H](CO)c3ccccc3)C[C@H]1[C@@H]1O[C@@H]12 (stereo not given in full),-10.7% (inactive)
3,Nc1c2c(nc3c1CCC3)CCCC2,-11.7% (inactive)
4,CC(=O)N[C@H]1[C@H]([C@H](O)[C@H](O)CO)OC(C(=O)O)=C[C@@H]1N=C(N)N,5.02% (inactive)
5,O=C(O)C(=O)Nc1cccc(C2=NN=N[N]2)c1,19.6% (inactive)
6,O=C(OCC(O)CO)c1ccccc1Nc1ccnc2c(C(F)(F)F)cccc12 (stereo not given),-13.4% (inactive)
7,COc1ccc(C2C(=O)c3ccccc3C2=O)cc1,-15.9% (inactive)
8,CCOC(=O)[C@H]1O[C@H]1C(=O)N[C@@H](CC(C)C)C(=O)NCCC(C)C,17.3% (inactive)
9,O=C(CCOCCOCCOCCOCCC(=O)Nc1c(I)cc(I)c(C(=O)O)c1I)Nc1c(I)cc(I)c(C(=O)O)c1I,-9.21% (inactive)
10,CCOc1ccc(NC(C)=O)cc1,7.53% (inactive)
11,Cc1c(-c2ccccc2)oc2c(C(=O)OCCN3CCCCC3)cccc2c1=O,-16.7% (inactive)
12,C[C@@H](O)[C@H](N)C(=O)O,-18.4% (inactive)
13,O=C(O)Cc1cccc2ccccc12,1.67% (inactive) and -33.3% (inactive)
14,O=C(O)CC(O)C(=O)O (stereo not given),-26.6% (inactive)
15,CC(=O)N[C@@H](CCC(N)=O)C(=O)O,-8.37% (inactive)
16,COc1ccc(-n2nc(CCC(=O)N(C)O)cc2-c2ccc(Cl)cc2)cc1,-8.47% (inactive)
17,CC(C)OC(=O)[C@H](C)N[P@](=O)(OC[C@H]1O[C@@H](n2ccc(=O)[nH]c2=O)[C@](C)(F)[C@H]1O)Oc1ccccc1,15% (inactive)
18,CNC(=O)c1cccc(-c2ccc3c(N4CCOC[C@H]4C)nc(N4CCOC[C@H]4C)nc3n2)c1,19.5% (inactive)
19,COc1ccc(C(=O)N2CCN(CC(=O)N3CCOCC3)CC2)cc1,3.95% (inactive)
20,COc1cc(C(=O)NCCCCCC(=O)O)cc(OC)c1OC,-9.6% (inactive)

row,Compound,activation
1,Cn1c(=O)c2c(ncn2CC(=O)O)n(C)c1=O,1.69% (inactive)
2,CC(=O)c1ccc(O)c(C(N)=O)c1,-19.8% (inactive)
3,CCC(=C(c1ccc(O)cc1)c1ccc(OCCNC)cc1)c1ccccc1,62.8% (inactive)
4,Cc1onc(-c2ccccc2)c1C(=O)Cl,6.21% (inactive)
5,NCCCC(N)CC(=O)NCC1NC(=O)C(CO)NC(=O)C(N)CNC(=O)C(C2CCN=C(N)N2)NC(=O)C(=CNC(N)=O)NC1=O (stereo not drawn) (H-[Dap]S[Dap](ξβ3hOrn)[ΔAla(3-NHCONH2)][X11]; lactam 1-C; configuration not given here),-4.18% (inactive)
6,CC(=CC(=O)Nc1ccccc1C(=O)O)c1ccc2ccccc2c1,-15.6% (inactive)
7,CC(C)=C(C#N)C(=O)N1CCCN(c2cc(NCCC(=O)O)nc(-c3ccccn3)n2)CC1,3.35% (inactive)
8,O=C(CCl)Nc1ccc(S(=O)(=O)c2ccc(NC(=O)CCl)cc2)cc1,4.47% (inactive)
9,Nc1ncnc(Nc2ccccc2)n1,-16.7% (inactive)
10,CCN(CC)CCNC(=O)c1cc(Br)c(N)cc1OC,13% (inactive)
11,CCCCOC(=O)c1ccc(O)cc1,-13% (inactive)
12,O=C1C(=O)c2ccccc2C(O)=C1C1CCC(c2ccc(Cl)cc2)CC1 (stereo not given),-33.3% (inactive)
13,COc1cc(C(C)C)c(Oc2cnc(N)nc2N)cc1I,3.67% (inactive)
14,CN1CCN(CCC(=O)N2c3ccccc3Sc3ccc(C(F)(F)F)cc32)CC1,18.6% (inactive)
15,NC[C@H]1O[C@H](O[C@H]2[C@H](O[C@@H]3O[C@H](CO)[C@@H](O)[C@H]3O)C(O)[C@H](N)C[C@@H]2N)[C@H](N)[C@@H](O)[C@@H]1O (stereo not given in full),0% (inactive)
16,Cc1ccc2nc(NC(=O)CSc3nc4c(c(=O)n3C)SC(C)C4)sc2c1 (stereo not given),21.2% (inactive)
17,NC(=O)n1c(O)c(C(=O)c2cccs2)c2cc(Cl)ccc21,-6.21% (inactive)
18,COC(=O)N[C@H](C(=O)N1CCC[C@@H]1c1ncc(-c2ccc(-c3ccc(-c4cnc([C@@H]5CCCN5C(=O)[C@@H](NC(=O)OC)C(C)C)[nH]4)cc3)cc2)[nH]1)C(C)C,77.3% (inactive)
19,CCC(=O)O[C@H]1[C@H](O[C@@H]2[C@@H](C)[C@H](O[C@H]3C[C@@](C)(OC)[C@@H](O)[C@H](C)O3)[C@@H](C)C(=O)O[C@H](CC)[C@@](C)(O)[C@H](O)[C@@H](C)C(=O)[C@H](C)C[C@@]2(C)O)O[C@H](C)C[C@@H]1N(C)C,0.837% (inactive)
20,CCOC(=O)NNc1ccc(N(CC)CC(C)O)nn1 (stereo not given),15.1% (inactive)
